Targets with a hit are over-represented here; the source holds about 7,900 in all. About 0.6% of all pairs of compound and target were hits.
Legend:
Assay in all cases: log2 fold change, soluble protein after heating vs DMSO (PISA); higher = thermal stabilisation; K562 cells, 10 uM, 30 min; active = over 0.2 and 3.5 SD of the protein, either way, in both replicates (recomputed)
erlotinib = compound: C#Cc1cccc(Nc2ncnc3cc(OCCOC)c(OCCOC)cc23)c1 [erlotinib]
Summary of the method: (§1)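 Soluble protein was quantified by TMTpro 16plex LC-MS/MS after channel sums were equalised. It was obtained as the supernatant after 21,000xg for 90 min from pooled aliquots of K562 cells (2×10^6 cells/mL, 10 μM compound, 30 min) heated for 3 min across 48°C-58°C and extracted in PBS with 0.5% NP-40 at 4°C. Thermal stability values are relative to control samples and come from duplicates. They are given as log2 fold changes.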

[1] = compound: C/C(=N\NC(=O)C1=CC(=CC=C1)S(=O)(=O)N2CCOCC2)/C3=C(C=CC(=C3)Cl)O
Summary of the method: as §1

[2] = compound: C1=CC(=C(C=C1Cl)C2=NC3=NC=CN=C3C(=N2)NC4=CC=NC=C4)F
Summary of the method: as §1

[3] = compound: C1=CC(=CC=C1C2=NC3=C(N2)C=C(C=C3)C(=O)N)OC4=CC=C(C=C4)Cl
Summary of the method: as §1

[4] = compound: C1=CC2=C(C=CC(=C2)/C=C\3/C(=O)NC(=NCC4=CC=CS4)S3)N=C1
Summary of the method: as §1

[5] = compound: C1=CC2=NC=CN=C2C=C1/C=C/3\C(=O)NC(=O)S3
Summary of the method: as §1

[6] = compound: C1=CC=C(C=C1)C2=NC(=C(N2)C3=CC=NC=C3)C4=CC(=C(C=C4)Cl)O
Summary of the method: as §1

[7] = compound: C1=CC=C2C(=C1)C3=NNC4=CC=CC(=C43)C2=O
Summary of the method: as §1

[8] = compound: C1CCN(C1)C(=O)NC2=CC=CC(=C2)NC3=NC=C(C(=N3)NCCC4=CN=CN4)Br
Summary of the method: as §1

[9] = compound: C1CN(CCC1(CC2=CC=C(C=C2)Cl)N)C3=NC=NC4=C3C=CN4
Summary of the method: as §1

IRAK-1-4 Inhibitor I = compound: C1COCCN1CCN2C3=CC=CC=C3N=C2NC(=O)C4=CC(=CC=C4)[N+](=O)[O-] [IRAK-1-4 Inhibitor I]
Summary of the method: as §1

ibrutinib = compound: C=CC(=O)N1CCC[C@@H](n2nc(-c3ccc(Oc4ccccc4)cc3)c3c(N)ncnc32)C1 [ibrutinib]
Summary of the method: as §1

[10] = compound: CC(=O)c1cnc2ccc(-c3cc(Cl)c(O)c(Cl)c3)nc2c1N[C@H]1CC[C@H](CN(C)C)CC1
Summary of the method: as §1

ralimetinib = compound: CC(C)(C)Cn1c(N)nc2ccc(-c3[nH]c(C(C)(C)C)nc3-c3ccc(F)cc3)nc21 [ralimetinib]
Summary of the method: as §1

[11] = compound: CC(C)(O)CC(=O)NCCn1ccc2ncnc(Nc3ccc(Oc4cccc(C(F)(F)F)c4)c(Cl)c3)c21
Summary of the method: as §1

[12] = compound: CC(C)C1=C2N=C(C=C(N2N=C1)NCC3=CC=CC=C3)NCCCCCCN
Summary of the method: as §1

[13] = compound: CC(C)C[C@@H](C=O)NC(=O)[C@H](CC(C)C)NC(=O)[C@H](CC(C)C)NC(=O)OCc1ccccc1
Summary of the method: as §1

pinometostat = compound: CC(C)N(C[C@H]1O[C@@H](n2cnc3c(N)ncnc32)[C@H](O)[C@@H]1O)[C@H]1C[C@@H](CCc2nc3cc(C(C)(C)C)ccc3[nH]2)C1 [pinometostat]
Summary of the method: as §1

[14] = compound: CC1=C(C(CC(=O)N1)C2=CC=C(C=C2)C(F)(F)F)C(=O)NC3=C(C=C4C(=C3)C=NN4)F
Summary of the method: as §1

[15] = compound: CC1=C(C2=C(C=C1)C(=O)C3=CC=CC=C3N2CCCN)C
Summary of the method: as §1

Measured: log2 fold change

GCDH (UniProt Q92947)
Sequence of UniProt Q92947 (Q92947 whole entry, looked up): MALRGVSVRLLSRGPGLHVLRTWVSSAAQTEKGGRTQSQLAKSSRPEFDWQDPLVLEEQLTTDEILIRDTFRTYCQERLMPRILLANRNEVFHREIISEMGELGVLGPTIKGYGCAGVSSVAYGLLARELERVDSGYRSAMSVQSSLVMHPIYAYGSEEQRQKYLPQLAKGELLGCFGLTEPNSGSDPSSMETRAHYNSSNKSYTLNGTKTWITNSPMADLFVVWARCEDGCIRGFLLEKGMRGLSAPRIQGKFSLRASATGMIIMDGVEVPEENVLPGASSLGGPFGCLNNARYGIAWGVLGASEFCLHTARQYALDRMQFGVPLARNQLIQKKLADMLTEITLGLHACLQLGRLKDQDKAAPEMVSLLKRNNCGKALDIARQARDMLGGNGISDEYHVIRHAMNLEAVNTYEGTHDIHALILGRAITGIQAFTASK
inactive: erlotinib 0.016 | [1] -0.078 | [2] 0.045 | [4] 0.081 | [5] -0.011 | [6] 0.082 | [7] 0.048 | [8] -0.011 | [9] 0.039 | IRAK-1-4 Inhibitor I 0.018 | ibrutinib 0.025 | [10] -0.092 | ralimetinib 0.007 | [11] -0.09 | [12] 0.05 | [13] 0.003 | pinometostat -0.053 | [14] -0.012 | [15] 0.055
active: [3] -0.273

HDAC1 (UniProt Q13547)
Sequence of UniProt Q13547 (Q13547 whole entry, looked up): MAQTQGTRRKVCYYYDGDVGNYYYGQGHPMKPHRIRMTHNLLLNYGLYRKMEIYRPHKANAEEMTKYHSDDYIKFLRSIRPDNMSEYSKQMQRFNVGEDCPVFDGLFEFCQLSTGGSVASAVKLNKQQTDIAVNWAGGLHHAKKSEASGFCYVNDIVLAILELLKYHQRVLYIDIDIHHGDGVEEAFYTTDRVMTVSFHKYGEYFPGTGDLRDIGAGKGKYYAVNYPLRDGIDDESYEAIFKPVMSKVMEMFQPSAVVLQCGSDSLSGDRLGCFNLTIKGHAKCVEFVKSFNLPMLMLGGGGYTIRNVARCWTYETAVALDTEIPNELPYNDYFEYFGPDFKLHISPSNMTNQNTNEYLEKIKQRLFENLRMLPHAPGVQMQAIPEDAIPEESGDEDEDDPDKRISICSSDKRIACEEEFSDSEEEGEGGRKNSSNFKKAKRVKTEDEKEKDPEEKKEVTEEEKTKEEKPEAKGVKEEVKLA
inactive: [1] 0.015 | [2] 0.011 | [3] -0.01 | [4] 0.16 | [5] 0.004 | [6] 0.021 | [7] -0.055 | [8] -0.004 | [9] -0.018 | IRAK-1-4 Inhibitor I -0.033 | ibrutinib -0.052 | [10] 0.056 | ralimetinib 0.02 | [11] -0.021 | [12] -0.009 | [13] -0.067 | pinometostat 0.03 | [14] 0.003 | [15] 0.023
active: erlotinib 1.14

HRAS (UniProt P01112)
Sequence of UniProt P01112 (P01112 whole entry, looked up): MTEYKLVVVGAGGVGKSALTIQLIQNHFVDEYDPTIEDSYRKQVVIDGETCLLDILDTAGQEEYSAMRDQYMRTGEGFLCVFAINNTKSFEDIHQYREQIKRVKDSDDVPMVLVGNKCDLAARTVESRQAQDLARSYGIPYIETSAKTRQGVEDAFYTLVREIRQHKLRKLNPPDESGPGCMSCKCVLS
inactive: erlotinib 0.029 | [1] 0.034 | [2] 0.069 | [3] 0.146 | [4] -0.356 | [5] -0.244 | [6] 0.138 | [7] -0.168 | [8] -0.08 | [9] 0.048 | IRAK-1-4 Inhibitor I 0.093 | ibrutinib 0.143 | [10] 0.065 | ralimetinib 0 | [11] -0.004 | [12] 0.047 | [13] 0.13 | pinometostat -0.059 | [14] -0.013 | [15] -0.121

FMC1 (UniProt Q96HJ9)
Sequence of UniProt Q96HJ9 (Q96HJ9 whole entry, looked up): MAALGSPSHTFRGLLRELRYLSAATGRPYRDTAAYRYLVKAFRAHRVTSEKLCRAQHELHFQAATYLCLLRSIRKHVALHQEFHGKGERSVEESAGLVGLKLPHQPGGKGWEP
active: [6] 0.319
inactive: erlotinib 0 | [1] 0.072 | [2] 0.083 | [3] 0.004 | [4] 0.108 | [5] -0.063 | [7] 0.001 | [8] -0.026 | [9] -0.042 | IRAK-1-4 Inhibitor I -0.06 | ibrutinib 0.008 | [10] 0.066 | ralimetinib -0.098 | [11] -0.006 | [12] 0.01 | [13] 0.125 | pinometostat 0.047 | [14] -0.041 | [15] 0.02

GNB2 (UniProt P62879)
Sequence of UniProt P62879 (P62879 whole entry, looked up): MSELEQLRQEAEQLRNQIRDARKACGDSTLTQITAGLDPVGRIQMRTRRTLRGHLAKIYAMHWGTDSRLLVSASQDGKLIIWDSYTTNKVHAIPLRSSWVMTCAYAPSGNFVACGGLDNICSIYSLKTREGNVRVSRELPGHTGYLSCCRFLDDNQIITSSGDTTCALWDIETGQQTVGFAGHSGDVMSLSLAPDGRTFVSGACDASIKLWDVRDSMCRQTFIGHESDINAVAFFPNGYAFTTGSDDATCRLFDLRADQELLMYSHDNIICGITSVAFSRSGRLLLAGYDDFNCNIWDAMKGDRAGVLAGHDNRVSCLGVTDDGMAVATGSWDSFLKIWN
inactive: erlotinib 0.003 | [1] 0.079 | [2] -0.04 | [3] 0.051 | [4] -0.016 | [5] 0.007 | [6] -0.003 | [7] 0.008 | [8] -0.057 | [9] -0.002 | IRAK-1-4 Inhibitor I -0.021 | ibrutinib 0.003 | [10] -0.013 | ralimetinib 0.016 | [11] 0.013 | [12] 0.022 | [13] -0.025 | pinometostat 0.016 | [14] -0.034 | [15] 0.076

GUSB (UniProt P08236)
Sequence of UniProt P08236 (P08236 whole entry, looked up): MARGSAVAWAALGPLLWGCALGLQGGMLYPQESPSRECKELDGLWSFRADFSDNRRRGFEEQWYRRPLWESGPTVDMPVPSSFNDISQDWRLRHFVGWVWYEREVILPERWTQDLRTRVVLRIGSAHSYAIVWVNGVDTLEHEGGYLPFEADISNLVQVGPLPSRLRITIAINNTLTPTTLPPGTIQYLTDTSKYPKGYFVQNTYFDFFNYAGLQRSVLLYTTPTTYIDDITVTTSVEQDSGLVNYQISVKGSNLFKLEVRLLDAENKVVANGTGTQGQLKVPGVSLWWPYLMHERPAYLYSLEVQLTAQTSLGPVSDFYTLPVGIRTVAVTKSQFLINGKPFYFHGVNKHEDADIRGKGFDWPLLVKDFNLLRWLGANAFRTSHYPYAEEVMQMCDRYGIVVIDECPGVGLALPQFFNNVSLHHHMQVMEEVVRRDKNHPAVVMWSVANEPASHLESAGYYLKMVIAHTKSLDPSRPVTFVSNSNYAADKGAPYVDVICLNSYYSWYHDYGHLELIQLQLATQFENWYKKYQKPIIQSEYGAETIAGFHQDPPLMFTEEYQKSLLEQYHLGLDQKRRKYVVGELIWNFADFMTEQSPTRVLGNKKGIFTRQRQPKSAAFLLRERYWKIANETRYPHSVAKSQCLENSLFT
inactive: erlotinib 0.09 | [1] -0.099 | [2] -0.063 | [3] 0.165 | [4] -0.095 | [5] 0.032 | [6] 0.009 | [7] 0.052 | [8] 0.033 | [9] -0.002 | IRAK-1-4 Inhibitor I 0.037 | ibrutinib -0.016 | [10] -0.075 | ralimetinib -0.013 | [11] 0.011 | [12] 0.025 | [13] -0.005 | pinometostat -0.032 | [14] 0.174 | [15] -0.077

GNG5 (UniProt P63218)
Sequence of UniProt P63218 (P63218 whole entry, looked up): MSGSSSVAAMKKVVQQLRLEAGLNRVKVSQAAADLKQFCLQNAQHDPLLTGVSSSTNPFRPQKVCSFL
inactive: erlotinib -0.07 | [1] 0.01 | [3] 0.089 | [4] 0.031 | [5] -0.001 | [6] 0.072 | [7] 0.038 | [8] -0.037 | [9] -0.044 | IRAK-1-4 Inhibitor I -0.022 | ibrutinib 0.039 | [10] 0.047 | ralimetinib 0.072 | [11] -0.084 | [12] 0.109 | [13] -0.065 | pinometostat -0.072 | [14] -0.071 | [15] 0.002
active: [2] 0.436

GTF2A2 (UniProt P52657)
Sequence of UniProt P52657 (P52657 whole entry, looked up): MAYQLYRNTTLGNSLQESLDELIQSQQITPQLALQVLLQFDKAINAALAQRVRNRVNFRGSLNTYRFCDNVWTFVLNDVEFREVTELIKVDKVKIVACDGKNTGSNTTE
inactive: erlotinib -0.057 | [1] 0.048 | [2] 0.089 | [3] -0.005 | [4] 0.132 | [5] 0.038 | [6] -0.002 | [7] -0.02 | [8] 0.008 | [9] 0.07 | IRAK-1-4 Inhibitor I 0.013 | ibrutinib -0.028 | [10] -0.002 | ralimetinib -0.078 | [11] -0.026 | [12] 0.051 | [13] -0.019 | pinometostat -0.064 | [14] 0.016
active: [15] -0.357

Source: the supplement of paper PMC10849652
